biological target: ZNF836; assay: pooled miR-30 sensor sort-seq; sequence = guide strand; conditions: shRNA
Further: reference of the scale not given here.

| Sequence | sensor-assay potency score (higher = more potent) |
| --- | --- |
| TTTTGTCTGAAGATCTTGCCAC | 0.166 |
| TAGGAGAACATCTAAAGGCTTT | 0.15 |
| TTGAACGCTGAGTATAGGCTTT | 0.0637 |
| TAACTTTGACTAAAGGACTTGC | 0.219 |
| TTCAGTTTGAAATTTCTGCAGT | 0.363 |
| TTTCTCTGTAGTATGTACCATC | -0.51 |
| TTTGTTTTCTACATCCTCTTGA | 0.866 |
| TAAGACTTGAAGACACTCTAAA | -0.52 |
| TTGTTTTAAGACTCTCTGCAGT | -0.237 |
| TTGACTGAAGACCTTGTCGCAT | -0.213 |

biological target: ZNFX1; assay: as above; conditions: shRNA

| Sequence | sensor-assay potency score (higher = more potent) |
| --- | --- |
| TTCAATCTCTTCTAGCCGCTGT | 0.737 |
| TAATTTGCCAAACAGACTCGTT | -0.716 |
| TTCTCTGCTATCTTGTAGCGGG | -0.426 |
| TTTCTCTTCTAAGACATGCATC | -0.81 |
| TTGAATAATAGCCAGTTCCCTT | -1.02 |
| TTTATTATGAGAGTTAGTCTGC | 0.368 |
| TAGACCTCTACTGCTATGCTAT | -0.477 |
| TTGTCCACAACATGGACCCTGA | -0.839 |
| TTTGTCCACAACATGGACCCTG | -0.317 |
| TACAACTGTAGCCAGAGCCTAT | -0.979 |
| TTGGTCTCTAGCTTCGTCGCTG | 0.295 |
| TAACACACAACCAAGATGGGGA | 0.323 |

biological target: ZNRF2; assay: as above; conditions: shRNA

| Sequence | sensor-assay potency score (higher = more potent) |
| --- | --- |
| TAAACACATTACAAGATGCAAA | -1.15 |
| TCGTGCTATAGTATCTCCCTGC | 0.0677 |
| TGCATAGACAAGGCAGTCGTGC | -0.863 |
| TACTTCAAACCATTCATCTATG | -0.758 |
| TTATGATATATGCATAGACAAG | -1.91 |
| TTGTTAAACACATTACAAGATG | -1.34 |
| TTGTCAAGACAAGAAAACCTAT | -0.902 |
| TTACTTCAAACCATTCATCTAT | 0.146 |
| TTTATCAGTATTACCTATGTAG | 0.361 |
| ATAGACAAGGCAGTCGTGCTAT | 0.0716 |
| TTAAACACATTACAAGATGCAA | -0.454 |

biological target: ZSCAN21; assay: as above; conditions: shRNA

| Sequence | sensor-assay potency score (higher = more potent) |
| --- | --- |
| TTTCTCTTCTTTCTCCTCGACT | -0.944 |
| TAAAACAACGACAACAACAGGA | 0.555 |
| TTTAAGAAGGTCTGAGCTCTGC | 0.0311 |
| ATATATAACGTCTCTCTCCTGG | 0.19 |
| TAGGAACTGATTCTCTACCTTT | 0.143 |
| TACTCAATCTGCAATCTCGGAC | -0.338 |
| TAATGTTTCTTCCTTAACTAGA | -0.759 |
